Experimental data from PubChem BioAssay (Tox21).
Results filed as inconclusive are left out. Values without a mark were called inactive. Activity calls are given as the source filed them. Calls follow the shape of the dose curve; as a rule, active = well fitted inhibition curve with a large enough effect in the repeat runs; inconclusive = weak or mixed curves; inactive = flat fitted curve, though single readings scatter.

Biological target: Luciferin 4-monooxygenase (Photinus pyralis) (UniProt P08659)
Assay: qHTS assay to identify small molecule inhibitors of firefly luciferase (AID 1224835); also: nearly all actives have a fitted effect of over 25% in size
Conditions: purified P. pyralis luciferase, luminescence inhibition; series mostly up to 115 µM; activity change, negative = inhibition: at the top concentration
Procedure, shortened: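 Inhibition of purified Photinus luciferase is measured by luminescence. Substrate levels (D-luciferin, ATP) sit at their KM values. Each compound is tested in a concentration series.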
% is scaled to controls: 0 for no effect and ±100 for the full control effect; potency is read from the fitted curve at half-maximal effect.

Chain of Luciferin 4-monooxygenase (Photinus pyralis) (P08659 whole entry, looked up): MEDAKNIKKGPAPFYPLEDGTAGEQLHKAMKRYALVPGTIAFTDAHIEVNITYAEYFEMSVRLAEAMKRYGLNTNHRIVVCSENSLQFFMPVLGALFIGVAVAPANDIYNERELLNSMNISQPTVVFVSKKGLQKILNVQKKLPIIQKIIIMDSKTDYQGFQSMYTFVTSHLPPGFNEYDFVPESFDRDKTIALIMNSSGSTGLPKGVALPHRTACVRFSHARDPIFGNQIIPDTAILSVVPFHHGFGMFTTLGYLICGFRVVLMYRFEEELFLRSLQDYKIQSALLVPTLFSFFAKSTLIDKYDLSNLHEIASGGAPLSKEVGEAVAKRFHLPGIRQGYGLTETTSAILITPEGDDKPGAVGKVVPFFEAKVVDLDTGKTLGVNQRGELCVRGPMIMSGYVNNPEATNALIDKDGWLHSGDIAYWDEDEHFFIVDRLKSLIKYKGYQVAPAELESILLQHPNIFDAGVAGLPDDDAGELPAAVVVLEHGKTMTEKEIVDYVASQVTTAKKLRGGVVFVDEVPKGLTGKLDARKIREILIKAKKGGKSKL

SMILES | activity change, negative = inhibition | Potency
CC(c1ccc(O)cc1)(c1ccc(O)cc1)c1ccc(O)cc1 | -0.541% | 
Nc1ccc([N+](=O)[O-])cc1[N+](=O)[O-] | 1.93% | 
COc1nn(CSP(=S)(OC)OC)c(=O)s1 |  | 35.6 µM (active)
COC(=O)C(C)N(C(=O)Cc1ccccc1)c1c(C)cccc1C (stereo not given) | 2.69% | 
O=C(CBr)c1ccccc1 | -1.91% | 
N#CCC#N | -11.3% | 
C(=NC1CCCCC1)=NC1CCCCC1 | -12.3% | 
Clc1ccc(C2(Cn3cncn3)CC(Br)CO2)c(Cl)c1 (stereo not given) | 1.89% | 
CC1(C)CCC(Cc2ccc(Cl)cc2)C1(O)Cn1cncn1 (stereo not given) | 5.29% | 
CS/C(C)=N/OC(=O)N(C)SN(C)C(=O)O/N=C(\C)SC |  | 31.7 µM (active)
CCCN(CCC)c1c([N+](=O)[O-])cc(S(C)(=O)=O)cc1[N+](=O)[O-] | 2.78% | 
COP(=O)(OC)O/C(=C/Cl)c1cc(Cl)c(Cl)cc1Cl | 0.955% | 
C=CC[C@]1(O)CC[C@H]2[C@@H]3CCC4=CC(=O)CCC4=C3C=C[C@@]21C | -0.365% [at 52.9 µM] | 
CCOP(=O)(OCC)O/C(=C/Cl)c1ccc(Cl)cc1Cl | 0.21% | 
CN1C[C@H](CNC(=O)OCc2ccccc2)C[C@@H]2c3cccc4c3c(cn4C)C[C@H]21 | 1.34% [at 52.9 µM] | 
O=C1C(=O)c2cccc3cccc1c23 | 0.648% | 
CC(=O)c1cc2c(cc1C)C(C)(C)C(C)CC2(C)C (stereo not given) | 0.193% | 
OC(c1ccc(Cl)cc1)(c1ccc(Cl)cc1)c1cccnc1 | 0.196% | 
CCO[C@H]1O[C@@H]2OC3(C)CC[C@H]4[C@H](C)CC[C@@H]([C@H]1C)[C@@]24OO3 | 3.4% [at 52.9 µM] | 
CCCCc1c(C)nc(NCC)nc1OS(=O)(=O)N(C)C | 3.52% | 
